Measured values: PubChem BioAssay (EPA / NIEHS)
Results filed as inconclusive are left out. Calls of active or inactive are those of the source. How the source made its calls, unless noted: active means hit-call score of the fitted dose curve at least 0.9, where 1 is the maximum; inconclusive means response in the unintended direction; inactive means score below 0.9.

Tests used:
[1] = molecular target: human Peroxisome Proliferator-activated Receptor alpha (PPARa), PPARA (gene 5465) (UniProt Q07869); test: ATG_PPARa_TRANS: Attagene TRANS-FACTORIAL HepG2 Assay for human Peroxisome Proliferator-activated Receptor alpha (PPARa) (AID 2283001);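 on AC50: potency for gain of reporter signal over DMSO so agonist or activator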
Method in brief: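 Measures transcriptional activity of an exogenous chimeric PPARa-Gal4 protein in transiently transfected HepG2 cells after 24 h dosing. Reporter mRNA quantified via RT-PCR and capillary electrophoresis; DMSO served as negative control.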

[2] = molecular target: human Peroxisome Proliferator-activated Receptor delta (PPARd), PPARD (gene 5467) (UniProt Q03181); test: ATG_PPARd_TRANS: Attagene TRANS-FACTORIAL HepG2 Assay for human Peroxisome Proliferator-activated Receptor delta (PPARd) (AID 2283002)
Method in brief: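 Read-out: reporter mRNA induction, quantified by fluorescent RT-PCR products resolved by capillary electrophoresis. Human HepG2 liver cells carried transiently transfected Gal4-UAS reporter constructs with chimeric NR-Gal4 fusions. Cells were dosed for 24 h; DMSO served as baseline.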

[3] = molecular target: Peroxisome proliferator-activated receptor gamma (Homo sapiens) (UniProt P37231); test: ATG_PPARg_TRANS: Attagene TRANS-FACTORIAL HepG2 Assay for human Peroxisome Proliferator-activated Receptor-gamma (PPARg) (AID 2283007)
Method in brief: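 Chimeric NR-Gal4 transactivation is measured in transiently transfected HepG2 cells by reporter mRNA induction at 24 h. Detection uses RT-PCR with fluorescent labelling and capillary electrophoresis; DMSO defines baseline.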

[4] = molecular target: Nuclear receptor subfamily 1 group I member 2 (Homo sapiens) (UniProt O75469); test: ATG_PXR_TRANS: Attagene TRANS-FACTORIAL HepG2 Assay for human Pregnane X Receptor (PXR) (AID 2283008)
Method in brief: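 HepG2 cells transiently transfected with GAL4-UAS reporter units and PXR-Gal4 chimera, exposed 24 h. Reporter mRNA quantified by RT-PCR, fluorescent labelling, HpaI digestion and capillary electrophoresis; gain of signal vs DMSO.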

[5] = molecular target: Retinoic acid receptor alpha (Homo sapiens) (UniProt P10276); test: ATG_RARa_TRANS: Attagene TRANS-FACTORIAL HepG2 Assay for human Retinoic Acid Receptor alpha (RARa) (AID 2283005)
Method in brief: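 HepG2 transiently transfected with multiplex GAL4-UAS reporter units including a human RARa–GAL4 chimera; 24 h compound exposure. Reporter mRNA quantified by RT-PCR, 6-FAM labeling and capillary electrophoresis; gain of signal versus DMSO.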

[6] = molecular target: human Retinoic Acid Receptor gamma (RARg), RARG (gene 5916) (UniProt P13631); test: ATG_RARg_TRANS: Attagene TRANS-FACTORIAL HepG2 Assay for human Retinoic Acid Receptor gamma (RARg) (AID 2283009)
Method in brief: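 HepG2 cells transiently transfected with multiplexed reporter units expressing chimeric RARg-GAL4 and GAL4-UAS-driven reporters; 24 h compound exposure. Reporter mRNA quantified by RT-PCR with fluorescent labelling and capillary electrophoresis; gain-of-signal fitted relative to DMSO baseline.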

[7] = molecular target: human RAR-related Orphan Receptor beta (RORb), RORB (gene 6096) (UniProt Q92753); test: ATG_RORb_TRANS: Attagene TRANS-FACTORIAL HepG2 Assay for human RAR-related Orphan Receptor beta (RORb) (AID 2283010)
Method in brief: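 HepG2 cells were transiently transfected with multiplexed GAL4-UAS reporter units expressing chimeric nuclear receptor–GAL4 proteins, then dosed for 24 h. Reporter mRNA was quantified by RT-PCR with fluorescent labelling and capillary electrophoresis; gain of signal was fitted relative to DMSO.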

[8] = molecular target: human Retinoic Acid Receptor beta (RARb), RARB (gene 5915) (UniProt P10826); test: ATG_RARb_TRANS: Attagene TRANS-FACTORIAL HepG2 Assay for human Retinoic Acid Receptor beta (AID 2283004)
Method in brief: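 HepG2, transient MRTU transfection, NR–Gal4 chimera, 24 h treatment; RT-PCR plus CE fluorescence detection of reporter mRNA; gain of signal vs DMSO.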

[9] = read-out: Intercellular Adhesion Molecule 1 (ICAM1), ICAM1 (gene 3383); test: BSK_3C_ICAM1: BioMAP Diversity Plus: 3C Assay for Intercellular Adhesion Molecule 1 (ICAM1) Biomarker Activity (AID 2283003; active means hit-call score of the fitted dose curve at least 0.9, where 1 is the maximum; inactive means score below 0.9); settings: primary human endothelial cells (HUVEC); actives raise or lower the signal
Method in brief: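 Primary human umbilical vein endothelial cells in the BioMAP 3C system were exposed to chemicals for 24 h, then ICAM-1 was quantified by ELISA. Activity was fitted bidirectionally against the DMSO negative control baseline.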

[10] = BSK_3C_Proliferation: Cell Proliferation Assessment in the BioMAP Diversity Plus: 3C Assay (AID 2283006; active means hit-call score of the fitted dose curve at least 0.9, where 1 is the maximum; inactive means score below 0.9;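 further: potency may reflect either rise or fall in cell number versus DMSO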); settings: primary human endothelial cells (HUVEC)
Method in brief: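 Human umbilical vein endothelial cells were grown sub-confluent and exposed to chemical for 48 h, then fixed with 10% TCA and stained with 0.1% sulforhodamine B; absorbance at 560 nm gave relative cell number, fitted bidirectionally against DMSO baseline.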

human Peroxisome Proliferator-activated Receptor alpha (PPARa), PPARA (gene 5465), sequence (Q07869 whole entry, looked up, the tested form may be a part): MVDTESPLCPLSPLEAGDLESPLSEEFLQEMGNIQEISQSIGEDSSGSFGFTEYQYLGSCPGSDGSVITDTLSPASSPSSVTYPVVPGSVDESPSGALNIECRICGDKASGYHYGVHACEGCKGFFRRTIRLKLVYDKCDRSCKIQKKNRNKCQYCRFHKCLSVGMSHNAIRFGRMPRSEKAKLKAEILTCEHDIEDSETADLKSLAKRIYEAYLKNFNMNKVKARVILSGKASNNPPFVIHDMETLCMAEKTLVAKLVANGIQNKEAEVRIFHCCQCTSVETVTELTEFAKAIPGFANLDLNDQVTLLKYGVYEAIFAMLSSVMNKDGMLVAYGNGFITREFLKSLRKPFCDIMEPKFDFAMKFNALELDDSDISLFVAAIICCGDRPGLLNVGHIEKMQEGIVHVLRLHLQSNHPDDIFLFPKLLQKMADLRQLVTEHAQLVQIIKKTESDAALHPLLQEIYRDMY
human RAR-related Orphan Receptor beta (RORb), RORB (gene 6096), sequence (Q92753 whole entry, looked up, the tested form may be a part): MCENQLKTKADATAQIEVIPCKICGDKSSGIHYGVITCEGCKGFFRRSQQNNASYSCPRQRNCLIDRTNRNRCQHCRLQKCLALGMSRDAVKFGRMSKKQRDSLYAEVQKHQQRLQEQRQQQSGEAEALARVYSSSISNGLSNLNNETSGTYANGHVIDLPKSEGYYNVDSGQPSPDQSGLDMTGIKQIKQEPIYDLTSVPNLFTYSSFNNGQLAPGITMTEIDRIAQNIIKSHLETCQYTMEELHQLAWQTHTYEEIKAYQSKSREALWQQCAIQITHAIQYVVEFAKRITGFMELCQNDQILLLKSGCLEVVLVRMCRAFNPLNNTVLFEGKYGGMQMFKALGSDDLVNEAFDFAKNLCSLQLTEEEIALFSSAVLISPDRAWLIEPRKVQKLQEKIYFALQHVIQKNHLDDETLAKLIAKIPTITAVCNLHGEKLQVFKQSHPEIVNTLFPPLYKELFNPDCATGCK
human Retinoic Acid Receptor gamma (RARg), RARG (gene 5916), sequence (P13631 whole entry, looked up, the tested form may be a part): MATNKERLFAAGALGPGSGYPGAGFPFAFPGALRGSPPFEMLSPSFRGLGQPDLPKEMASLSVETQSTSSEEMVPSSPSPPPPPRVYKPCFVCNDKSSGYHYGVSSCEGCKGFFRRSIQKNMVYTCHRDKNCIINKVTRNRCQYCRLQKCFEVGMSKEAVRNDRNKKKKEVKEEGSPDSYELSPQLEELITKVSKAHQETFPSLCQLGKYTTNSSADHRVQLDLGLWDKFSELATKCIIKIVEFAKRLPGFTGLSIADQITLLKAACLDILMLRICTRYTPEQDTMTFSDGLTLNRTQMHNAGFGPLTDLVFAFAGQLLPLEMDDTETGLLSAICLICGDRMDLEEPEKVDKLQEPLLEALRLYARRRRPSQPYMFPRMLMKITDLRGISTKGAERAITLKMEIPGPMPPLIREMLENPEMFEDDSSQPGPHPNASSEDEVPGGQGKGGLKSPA
Nuclear receptor subfamily 1 group I member 2 (Homo sapiens), sequence (O75469 whole entry, looked up, the tested form may be a part): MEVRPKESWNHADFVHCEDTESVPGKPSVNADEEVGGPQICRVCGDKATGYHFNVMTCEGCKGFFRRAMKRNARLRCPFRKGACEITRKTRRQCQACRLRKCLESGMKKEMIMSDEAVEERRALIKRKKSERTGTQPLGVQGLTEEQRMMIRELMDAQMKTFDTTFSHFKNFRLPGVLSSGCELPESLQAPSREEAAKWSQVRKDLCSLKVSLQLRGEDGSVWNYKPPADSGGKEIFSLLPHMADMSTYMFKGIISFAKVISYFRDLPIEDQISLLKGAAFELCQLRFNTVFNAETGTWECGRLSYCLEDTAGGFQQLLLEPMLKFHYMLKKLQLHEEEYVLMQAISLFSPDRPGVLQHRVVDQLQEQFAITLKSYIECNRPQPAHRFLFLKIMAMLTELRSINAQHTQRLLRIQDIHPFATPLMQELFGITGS
Peroxisome proliferator-activated receptor gamma (Homo sapiens), sequence (P37231 whole entry, looked up, the tested form may be a part): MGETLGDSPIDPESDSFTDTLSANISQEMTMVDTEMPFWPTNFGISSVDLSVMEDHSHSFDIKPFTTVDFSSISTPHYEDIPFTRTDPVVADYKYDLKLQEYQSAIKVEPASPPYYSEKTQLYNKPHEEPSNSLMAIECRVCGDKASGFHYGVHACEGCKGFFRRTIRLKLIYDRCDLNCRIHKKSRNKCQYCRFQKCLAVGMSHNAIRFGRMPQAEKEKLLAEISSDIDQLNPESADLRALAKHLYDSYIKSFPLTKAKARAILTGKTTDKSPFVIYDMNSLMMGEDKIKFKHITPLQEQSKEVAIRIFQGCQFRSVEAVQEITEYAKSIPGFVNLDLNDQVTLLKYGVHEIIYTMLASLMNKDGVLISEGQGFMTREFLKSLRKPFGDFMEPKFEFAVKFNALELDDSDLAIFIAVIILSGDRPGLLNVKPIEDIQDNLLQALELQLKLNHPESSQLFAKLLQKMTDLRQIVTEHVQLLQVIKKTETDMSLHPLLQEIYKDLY
human Retinoic Acid Receptor beta (RARb), RARB (gene 5915), sequence (P10826 whole entry, looked up, the tested form may be a part): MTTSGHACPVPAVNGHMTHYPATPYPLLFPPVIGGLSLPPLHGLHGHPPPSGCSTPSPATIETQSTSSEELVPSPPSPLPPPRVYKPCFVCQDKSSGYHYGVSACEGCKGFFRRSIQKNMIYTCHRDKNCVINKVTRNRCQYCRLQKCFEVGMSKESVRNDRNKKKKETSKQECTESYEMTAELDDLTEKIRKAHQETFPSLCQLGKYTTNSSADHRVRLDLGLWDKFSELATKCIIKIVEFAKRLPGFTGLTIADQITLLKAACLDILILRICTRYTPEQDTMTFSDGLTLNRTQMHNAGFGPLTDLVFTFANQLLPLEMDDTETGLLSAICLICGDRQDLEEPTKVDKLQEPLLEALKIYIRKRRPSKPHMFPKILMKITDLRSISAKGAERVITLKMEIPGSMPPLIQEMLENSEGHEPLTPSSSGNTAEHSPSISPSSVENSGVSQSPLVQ
human Peroxisome Proliferator-activated Receptor delta (PPARd), PPARD (gene 5467), sequence (Q03181 whole entry, looked up, the tested form may be a part): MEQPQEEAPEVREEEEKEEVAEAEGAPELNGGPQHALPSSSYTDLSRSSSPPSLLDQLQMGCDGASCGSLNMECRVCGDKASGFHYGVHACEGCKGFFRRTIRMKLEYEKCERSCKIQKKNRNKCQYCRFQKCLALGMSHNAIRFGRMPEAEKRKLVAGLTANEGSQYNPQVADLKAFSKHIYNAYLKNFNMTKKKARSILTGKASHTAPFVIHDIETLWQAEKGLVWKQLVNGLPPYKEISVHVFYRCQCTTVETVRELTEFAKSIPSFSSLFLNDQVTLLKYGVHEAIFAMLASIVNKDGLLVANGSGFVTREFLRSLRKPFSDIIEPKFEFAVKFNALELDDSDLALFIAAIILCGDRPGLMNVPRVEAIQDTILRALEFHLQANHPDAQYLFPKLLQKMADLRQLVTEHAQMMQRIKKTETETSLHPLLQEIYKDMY
Retinoic acid receptor alpha (Homo sapiens), sequence (P10276 whole entry, looked up, the tested form may be a part): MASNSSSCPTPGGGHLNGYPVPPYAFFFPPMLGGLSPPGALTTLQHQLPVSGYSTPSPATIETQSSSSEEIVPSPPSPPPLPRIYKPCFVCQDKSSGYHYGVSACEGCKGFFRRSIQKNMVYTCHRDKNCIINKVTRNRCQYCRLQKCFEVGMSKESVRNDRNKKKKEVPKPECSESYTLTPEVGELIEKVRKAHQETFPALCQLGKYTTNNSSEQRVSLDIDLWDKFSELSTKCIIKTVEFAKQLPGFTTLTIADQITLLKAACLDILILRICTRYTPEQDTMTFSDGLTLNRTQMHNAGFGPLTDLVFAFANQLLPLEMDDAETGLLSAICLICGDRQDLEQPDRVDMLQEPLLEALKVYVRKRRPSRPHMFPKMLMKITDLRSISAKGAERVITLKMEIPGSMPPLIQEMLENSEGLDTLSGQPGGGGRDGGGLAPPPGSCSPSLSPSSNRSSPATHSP

Cc1ccc(N)c([N+](=O)[O-])c1
outcome [1]: inactive
outcome [2]: inactive
outcome [3]: inactive
outcome [4]: inactive

COC(=O)c1sccc1S(N)(=O)=O
outcome [1]: inactive
outcome [2]: inactive
outcome [5]: inactive
outcome [4]: inactive
outcome [6]: inactive

O=C1CC2CC1C1CCCC21 (stereo not given)
outcome [1]: inactive
outcome [2]: inactive
outcome [3]: inactive
outcome [4]: inactive
outcome [6]: inactive
outcome [7]: inactive

CCC(C)C=O (stereo not given)
outcome [1]: inactive
outcome [2]: inactive
outcome [4]: inactive

CC(C)CCCC(C)CC=O (stereo not given)
AC50 [1]: 45.8 µM (active)
outcome [2]: inactive
outcome [3]: inactive
outcome [4]: inactive

CC(C)c1ccc2c(c1)CC[C@H]1[C@](C)(CN)CCC[C@]21C
AC50 [1]: 6.09 µM (active)
outcome [2]: inactive
AC50 [3]: 6.02 µM (active)
outcome [4]: inactive

CC(CC=O)CCCC(C)(C)O (stereo not given)
outcome [1]: inactive
outcome [2]: inactive
outcome [3]: inactive
outcome [4]: inactive
outcome [7]: inactive

CC=CC(F)(F)C(F)(F)C(F)(F)F
outcome [1]: inactive
outcome [2]: inactive
outcome [3]: inactive
outcome [4]: inactive

C=CC(C)(C)C
outcome [1]: inactive
outcome [2]: inactive
outcome [3]: inactive
outcome [4]: inactive

O=c1[nH]nc(-c2ccc([N+](=O)[O-])o2)o1
outcome [1]: inactive
outcome [2]: inactive
outcome [4]: inactive
outcome [7]: inactive

CC(C)=CCCC(C)C=O (stereo not given)
outcome [1]: inactive
outcome [2]: inactive
outcome [3]: inactive
AC50 [4]: 7.95 µM (active)

O=S(=O)(O)CC(O)CCl (stereo not given)
outcome [1]: inactive
outcome [2]: inactive
AC50 [3]: 26.4 µM (active)
outcome [4]: inactive

CC(=O)CC(N)=O
outcome [1]: inactive
outcome [2]: inactive
outcome [4]: inactive

COC(=O)c1c(C)cc(O)c(C)c1O
outcome [1]: inactive
outcome [2]: inactive
outcome [4]: inactive
outcome [6]: inactive

CCC(C)OC(=O)c1ccc(O)cc1 (stereo not given)
outcome [1]: inactive
outcome [2]: inactive
AC50 [3]: 62.1 µM (active)
AC50 [4]: 14.8 µM (active)
outcome [6]: inactive

Oc1ccc(Cl)cc1Cc1cc(Cl)ccc1O
AC50 [1]: 6.86 µM (active)
outcome [2]: inactive
AC50 [4]: 2.94 µM (active)

O=[N+]([O-])c1ccc(CO)cc1
outcome [1]: inactive
outcome [2]: inactive
outcome [4]: inactive
outcome [7]: inactive

CC(=O)c1ccc2c(c1)CCCC2
outcome [1]: inactive
outcome [2]: inactive
outcome [4]: inactive

O=C(O)CC(C(=O)O)C(CC(=O)O)C(=O)O (stereo not given)
outcome [1]: inactive
outcome [2]: inactive
outcome [3]: inactive
outcome [4]: inactive
outcome [6]: inactive

Cc1cccc(N(C)C(=S)Oc2ccc3ccccc3c2)c1
outcome [1]: inactive
outcome [2]: inactive
AC50 [3]: 2.88 µM (active)
AC50 [4]: 0.337 µM (active)

[Cl][Nd]([Cl])[Cl]
outcome [1]: inactive
outcome [2]: inactive
outcome [4]: inactive
outcome [6]: inactive

O=C(C=Cc1ccccc1)OCc1ccccc1
outcome [1]: inactive
outcome [2]: inactive
AC50 [3]: 0.162 µM (active)
outcome [4]: inactive
outcome [7]: inactive

C[C@]12C=CC(=O)C=C1CC[C@@H]1[C@@H]2[C@@H](O)C[C@@]2(C)[C@H]1CC[C@]2(O)C(=O)CO
outcome [1]: inactive
outcome [2]: inactive
AC50 [4]: 25.9 µM (active)

CCc1c(C(=O)O)c(=O)cnn1-c1ccc(Cl)cc1
outcome [1]: inactive
outcome [2]: inactive
outcome [3]: inactive
outcome [4]: inactive

CN(C)c1ccc(C(=N)c2ccc(N(C)C)cc2)cc1
outcome [1]: inactive
outcome [2]: inactive
outcome [4]: inactive
outcome [6]: inactive

COC(=O)/C=C/C(C)=C\C=C\C(C)=C\C=C\C=C(C)\C=C\C=C(C)\C=C\C(=O)O
outcome [1]: inactive
outcome [2]: inactive
AC50 [3]: 27.9 µM (active)
outcome [4]: inactive

CCCCCCCCO[C@@H]1O[C@H](CO)[C@@H](O)[C@H](O)[C@H]1O
outcome [1]: inactive
outcome [2]: inactive
outcome [3]: inactive
outcome [4]: inactive

CC(C)CCCCCOC(=O)CCS
AC50 [1]: 9.41 µM (active)
outcome [2]: inactive
AC50 [4]: 27.1 µM (active)

NC(=O)c1ccccc1O
outcome [1]: inactive
outcome [2]: inactive
outcome [4]: inactive

O=C(O)c1ccccc1Nc1cccc(C(F)(F)F)c1
AC50 [1]: 13.9 µM (active)
AC50 [2]: 40.1 µM (active)
AC50 [3]: 6.64 µM (active)
outcome [4]: inactive
outcome [6]: inactive

CCOC(=O)[C@H](C)O
outcome [1]: inactive
outcome [2]: inactive
outcome [5]: inactive
outcome [4]: inactive
outcome [6]: inactive

O=[N+]([O-])C1(Br)COCOC1
outcome [1]: inactive
outcome [8]: inactive

C=CC(=O)OCC(Br)CBr (stereo not given)
AC50 [1]: 144 µM (active)
AC50 [9]: 30.1 µM (active)
AC50 [10]: 9.42 µM (active)
AC50 [3]: 51.6 µM (active)
AC50 [4]: 100 µM (active)
outcome [7]: inactive

CC(C)c1ccc2c(C(C)C)cc(C(C)C)c(S(=O)(=O)O)c2c1
outcome [1]: inactive
outcome [8]: inactive
AC50 [3]: 25.1 µM (active)
AC50 [4]: 1.23 µM (active)
outcome [7]: inactive

CCOC(=O)Cc1cccc2ccccc12
outcome [1]: inactive
outcome [8]: inactive
outcome [5]: inactive
AC50 [3]: 44.5 µM (active)
outcome [4]: inactive
outcome [6]: inactive

O=C(Nc1ccccc1SSc1ccccc1NC(=O)c1ccccc1)c1ccccc1
AC50 [1]: 23.4 µM (active)
outcome [9]: inactive
AC50 [10]: 5.29 µM (active)
AC50 [3]: 17.7 µM (active)
AC50 [4]: 8.27 µM (active)

OC1OCCOC1O (stereo not given)
outcome [1]: inactive
outcome [8]: inactive
outcome [4]: inactive
outcome [7]: inactive

CC(=O)Oc1ccc(C)cc1
outcome [1]: inactive
outcome [8]: inactive
outcome [3]: inactive
outcome [6]: inactive

CCCCCCCC[N+](C)(CCCCCCCC)CCCCCCCC
outcome [1]: inactive
outcome [8]: inactive
outcome [5]: inactive
outcome [6]: inactive

CCCCCCCCC(=O)OCC
outcome [1]: inactive
outcome [8]: inactive
outcome [5]: inactive
outcome [4]: inactive
outcome [6]: inactive

O=C1C(N(CO)C(=O)NCO)N(CO)C(=O)N1CO (stereo not given)
outcome [1]: inactive
outcome [8]: inactive
outcome [5]: inactive
outcome [3]: inactive
outcome [6]: inactive
outcome [7]: inactive

O=C1CCCCCCCCCCC(=O)OCCO1
outcome [1]: inactive
outcome [8]: inactive
outcome [5]: inactive
outcome [3]: inactive
outcome [4]: inactive
outcome [6]: inactive
outcome [7]: inactive
